Hits are enriched below; roughly 28% of the tested compounds scored in any of these assays.
CYP2C9 act: human CYP2C9 activators, primary screen, biochemical, luminescence; Cytochrome P450 2C9 (Homo sapiens), P11712; recombinant CYP2C9, luciferin-H conversion; hits give high values; factor 1 = untreated enzyme, 0 = blocked; activation factor at 5 µM; 1.4% of 96,000 active;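 active = activation factor of 2 or more for CYP2C9 at a 5 µM dose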;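 note: 0 = sulfaphenazole-blocked wells and 1 = vehicle-only wells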
CYP2C19 activ: human CYP2C19 activators, primary screen, biochemical, luminescence | Cytochrome P450 2C19 (Homo sapiens), P33261 | recombinant CYP2C19, luciferin-H EGE luminescence; hits give high values; 0 = fully inhibited enzyme, 1 = untreated enzyme | activation factor at 5 µM | 96,000 tested, under 10 active | AID 1025, 2008;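 active = activation factor of at least 2 at 5 µM in the primary screen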;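 note: 0 = wells with 2.5 mM tranylcypromine and 1 = vehicle-only wells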
CYP2C9 inhib: blockers of cytochrome P450 2C9 activity – biochemical, luminescence, ADME assay, primary screen; P11712; CYP2C9 Supersomes, luciferin-H conversion; inhibition, % at 5 µM; 20% of 96,000 active; AID 777, 2007;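 active = blocking of liver enzyme CYP2C9 beyond about 50% at 5 µM, limit read from the data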
CD11b adhes inh: inhibitors of CD11b/CD18 adhesion to fibrinogen, primary screen, K562 cells, luminescence; ATPlite luminescence; Mn2+ added to activate the integrin; inhibition, % at 10 µM; AID 1497, 2009; 0.54% of 93,000 active;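 active = primary inhibition of 50% or more at 10 µM, then 40% or more on retest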
Target sequence (P05107 whole entry, looked up, other chains not shown): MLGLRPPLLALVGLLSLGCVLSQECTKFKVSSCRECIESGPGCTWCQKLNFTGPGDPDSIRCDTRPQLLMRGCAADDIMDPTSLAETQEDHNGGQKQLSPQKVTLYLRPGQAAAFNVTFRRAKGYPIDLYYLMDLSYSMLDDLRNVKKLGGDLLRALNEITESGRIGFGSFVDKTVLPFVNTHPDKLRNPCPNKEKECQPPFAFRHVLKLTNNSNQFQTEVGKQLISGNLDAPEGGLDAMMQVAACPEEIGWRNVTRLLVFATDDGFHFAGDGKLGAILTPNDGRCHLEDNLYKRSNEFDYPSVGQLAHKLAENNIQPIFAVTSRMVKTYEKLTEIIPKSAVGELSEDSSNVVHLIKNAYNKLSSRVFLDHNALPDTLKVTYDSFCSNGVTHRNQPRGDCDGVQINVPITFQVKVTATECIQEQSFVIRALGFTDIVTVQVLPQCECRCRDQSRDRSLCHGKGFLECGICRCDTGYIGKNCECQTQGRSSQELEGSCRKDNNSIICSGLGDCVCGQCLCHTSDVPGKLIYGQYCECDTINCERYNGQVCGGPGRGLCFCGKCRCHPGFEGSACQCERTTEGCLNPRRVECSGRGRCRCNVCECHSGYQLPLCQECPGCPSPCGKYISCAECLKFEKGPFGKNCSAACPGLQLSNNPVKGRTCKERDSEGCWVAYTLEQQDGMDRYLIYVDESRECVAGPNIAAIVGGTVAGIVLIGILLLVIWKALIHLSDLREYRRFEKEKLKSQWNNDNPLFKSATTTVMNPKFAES
Mac1 fbg enh: enhancers of CD11b/CD18 adhesion to fibrinogen, primary screen, K562 cells, luminescence | 0.07% of 93,000 active | ATPlite luminescence | AID 1499, 2009 | Integrin beta-2 (Homo sapiens) + Integrin alpha-M (Homo sapiens), P05107+P11215 | activation, % at 10 µM;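 active = 10 µM primary screen giving 50% or more activity, confirmed by 40% or more on retest at that dose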
CYP2C19 inhib: blockers of cytochrome P450 2C19 activity – biochemical, luminescence, ADME assay, primary screen; CYP2C19 Supersomes, luciferin-H EGE luminescence, 30 min; inhibition, % at 5 µM; 21% of 96,000 active;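 active = CYP2C19 inhibition above a set limit at 5 µM in the primary screen, cut at about 50% in these data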;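 note: plate controls were negative control wells for no effect and 2.5 mM tranylcypromine positive control for full effect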
Starred values were filed as active, the others as inactive; · = not tested or not shown.

SMILES	CYP2C9 act	CYP2C19 activ	CYP2C9 inhib	CD11b adhes inh	Mac1 fbg enh	CYP2C19 inhib
CN(C(=O)CCN1C(=O)c2ccccc2C1=O)C1CCCCC1	1.4	0	-37.5	-34.2	-0.8	98.3*
Cc1cc(NC(=O)CSc2cn(CCNC(=O)c3ccc(F)cc3)c3ccccc23)no1	0.3	0.4	74.6*	4.6	-0.4	63.6*
COC(=O)c1ccc(N=C2S/C(=C\c3cc(C)n(-c4cccnc4)c3C)C(=O)N2C)cc1	·	·	·	-10.9	8.6	·
Cc1ccc(OCCNC(=O)C2CC(=O)N(c3ccc(C)cc3)C2)cc1 (configuration not stated)	0.9	0.6	5.2	-27.2	-1.0	37.2
Cn1c(SCc2ccc3c(c2)OCO3)nnc1-c1ccccc1	0.5	0	49.9	-8.3	0.0	97.7*
O=C(NCCc1ccccc1)C(=O)NN=C1CCCC1	1	1.1	-2.3	-12.4	20.6	-7.1
C=C(C)C1Cc2c(C)nn(-c3nc(C)cc(C)n3)c2C1 (configuration not stated)	1	1.1	0.9	8.0	-1.6	-12.7
Cc1nnc(NC(=O)c2sc3ccccc3c2Cl)s1	0.4	0.8	55.3*	69.9*	-5.1	18.8
Cc1cnn(C(=O)c2ccccc2Br)c1	1.1	0.7	-8.0	3.2	-2.6	30.4
N#Cc1cc2c(nc1SCc1cccnc1)CCC2	0.8	0.1	22.9	-9.4	1.8	86.6*
Cc1cccc(NC(=O)CCN2C(=O)C3C4C=CC(C4)C3C2=O)n1 (configuration not stated)	1.1	0.7	-8.5	-36.0	4.0	27.5
Cc1cc(C)nc(SCC(=O)N2CCC(C(N)=O)CC2)n1	1	1	-3.4	-50.9	4.7	0.0
CNc1cc(CS(=O)c2ccccc2)nc(-c2ccccc2)n1 (configuration not stated)	1	0.1	3.3	·	·	92.6*
Cc1ccc2[nH]c(=O)c(CN(Cc3cccs3)C(=S)NCc3ccco3)cc2c1	·	·	·	17.0	1.7	·
COc1ccccc1OCC(=O)OCC(=O)Nc1ncc(Cl)cc1Cl	1.2	1.2	-18.3	-3.1	-1.1	-19.4
CCOC(=O)c1[nH]c2ccc(OC)cc2c1NC(=O)c1cccc(OC)c1	0.6	0.5	37.3	·	·	52.3*
Cc1ccc(C(C)C)c(OCc2nnc(SCC(=O)Nc3ncc(C)s3)n2C)c1	1	1	-3.5	-0.6	-1.3	3.1
O=C(OCc1ccccc1Cl)c1ccc(-n2cnnc2)cc1	0.1	0	90.5*	25.1	-6.0	97.7*
COc1cccc2c(=O)n(CC(=O)N3CCCCC3)ccc12	1.2	0.7	-24.2	2.8	5.2	25.5
COc1ccc(Br)cc1C(=O)Nc1cccc(NC(=O)c2ccco2)c1	0.9	0.1	13.3	2.9	10.8	88.5*
N#Cc1c(/N=C/N2CCOCC2)sc2c1CCCCC2	1	0.8	2.2	8.3	-2.0	23.6
CCOC(=O)c1cccc(NC(=O)CCn2cccc2)c1	0.6	0.8	43.4	1.4	-2.1	22.0
CC(C)=CCCC(C)CN(C)CCc1ccccn1 (configuration not stated)	1	0.5	-3.0	-16.9	-1.5	47.4
CS(=O)(=O)N(Cc1ccccc1)c1ccc(C(=O)Nc2ccc3c(c2)OCO3)cc1	0.9	1	6.1	3.2	-1.0	-1.3
CCCCn1nc2cc(C(=O)NC3CCc4ccccc43)ccc2c1OCC (configuration not stated)	0.4	0.8	55.6*	0.2	5.7	17.7
SMILES	CYP2C9 act	CYP2C19 activ	CYP2C9 inhib	CD11b adhes inh	Mac1 fbg enh	CYP2C19 inhib
CC(=NCCN1CCN(C(=S)Nc2ccccc2)CC1)C1=C(O)CC(C)(C)CC1=O	0.9	0.6	14.1	4.7	-3.7	40.1
COc1cc(Cl)c(S(=O)(=O)N2CC(C)OC(C)C2)cc1Cl (configuration not stated)	1.7	0.2	-71.0	0.8	0.1	84.1*
CSc1nnc([C@@H](NC(=O)OC(C)(C)C)C(C)C)o1	0.8	0.6	20.8	52.1	0.4	37.8
O=c1c(Cl)nc2cc(Cl)ccc2n1CCNc1ncc(C(F)(F)F)cc1Cl	0.5	0.3	47.1	·	·	73.0*
Fc1ccc(NCc2nnc(SCc3nnc(-c4ccccc4)o3)n2CC2CCCO2)cc1 (configuration not stated)	0.7	0.6	33.0	-11.6	3.1	41.4
CCCCc1nnc(NC(=O)CSc2nc(=O)cc(N)n2-c2cccc(C)c2)s1	1.1	1.1	-11.2	2.3	0.5	-13.8
Fc1ccccc1Cn1nnc2c(NCc3ccccn3)ncnc21	2.8*	0.7	-178.9	14.8	-1.8	31.0
COc1ccc(OC)c(NC(=O)CCN2CCN(c3ccccc3F)CC2)c1	0.4	0.2	60.3*	0.1	0.8	77.0*
CN1CC[n+]2cnc3ccccc3c21	1.2	1.2	-16.2	·	-2.4	-22.9
CCN(CCCNC(=O)CN(C)S(=O)(=O)c1cccc2nsnc12)c1cccc(C)c1	0.3	0.7	73.5*	9.6	-7.0	27.1
C=CCn1c(C)cc(C(=O)CSc2nc3ccccc3o2)c1C	0.7	0.4	25.3	80.0	-5.5	64.5*
Cn1c(SC2CCCCC2=O)nnc1-c1ccncc1 (configuration not stated)	0.8	0.3	16.1	·	·	69.8*
CCOC(=O)c1c(C)[nH]c(C(=O)COC(=O)c2[nH]c(C)c(C(C)=O)c2C)c1C	0.8	0.8	17.0	0.8	20.1	23.6
COc1ccc2nc(NC(=S)N(C)C)sc2c1	0.1	0	93.9*	60.2*	-4.1	99.0*
CCOC(=O)CN1C(=O)C(O)=C(C(C)=O)C1c1ccc(F)cc1 (configuration not stated)	0.9	0.9	11.3	-0.8	1.5	5.3
Cc1cccc2sc(NC(=O)CN(C)S(=O)(=O)c3ccc(Br)s3)nc12	1.1	0.4	-11.6	6.8	0.8	61.9*
N=C1c2ccccc2CN1NC(=O)c1cccc(S(=O)(=O)N2CCCC2)c1	·	·	·	-20.7	1.9	·
CCN(CC)CCCNC(=O)C1CCN(C(=O)c2cc3sccc3n2Cc2ccc(F)cc2)CC1	0.9	0.9	13.6	-30.2	-2.1	9.6

From PubChem BioAssay
